Source: PubChem
HCV inh = inhibitors of hepatitis C virus infection; Huh7.5.1 HCVcc-Cre infection, luciferase reporter, 44 h; Potency, µM (series often up to 41.8 µM), for the others: at the highest dose activity change, negative = inhibition, actives largely listed as inhibitors; 340,000 tested, 3.4% active; AID 651820; note: potency is the fitted concentration of half-maximal effect; % is set by controls: 0 for no effect and ±100 for the full control effect
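A cell-based infection assay in which seeded cells (1,000 per well) receive test compound after 4 h, are inoculated with HCVcc-Cre at approximately 0.5 moi, and are incubated 44 h before luminescence detection.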
Pf growth 48h = inhibits P. falciparum growth in the first generation, 48 h. P. falciparum luciferase growth in erythrocytes, 48 h. 310,000 tested, 5.9% active. Potency, µM (doses to about 28.7 µM), for inactives: at the top dose activity change, negative = inhibition, hits mostly inhibitors; note: potency is the fitted concentration of half-maximal effect; % is set by controls: 0 for no effect and ±100 for the full control effect
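Parasite viability was followed by luminescence of a genomically integrated firefly luciferase. Cultures held 0.1% parasitemia at 2% hematocrit (final), incubated under 5% CO2 at 37 C.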
Shiga inhibitor = inhibitors of Shiga toxin in Vero cells | 290,000 tested, 9.2% active | Vero cells, Shiga toxin protein synthesis inhibition reporter | AID 2315 | inhibition, % at 38.7 µM; in the data active = inhibition mostly above about 28%, no sharp cut-off; inactive = mostly below about 43%; note: 0% is about no effect
HCMV antiviral = inhibitors of human cytomegalovirus; HFF cells, HCMV-luciferase reporter, 72 h; active compounds read low; activity change, negative = inhibition, % at 57.5 µM; 410,000 tested, 4.5% active; in the data active = activity change below about -60%; inconclusive = no clear call, values can overlap the other calls; inactive = above about -39%; note: % is set by controls: 0 for no effect and ±100 for the full control effect
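Screen run at 2 compound doses on HFFs infected with reporter HCMV, MOI 1 PFU/cell. Luciferase activity from cell lysates at 72 h post infection gave inhibition relative to buffer-only and Salinomycin wells.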
Cycloheximide cs = counter-screen for Shiga toxin inhibitors: cycloheximide protein synthesis inhibition | cell reporter, cycloheximide protein synthesis inhibition counterscreen | max response, % | 300,000 tested, 12% active; in the data active = max response mostly above about 13%, no sharp cut-off; inactive = mostly below about 14%; note: read at 38.3 µM for the half of the compounds with a filed dose; 0% is about no effect
Pf growth 96h = P. falciparum growth inhibition at 96 hours | P. falciparum luciferase reporter growth, 96 h | Potency, µM (titrated, usually from 28.7 µM), inactives show at the top dose activity change, negative = inhibition, usual class: inhibitors | 320,000 tested, 6.9% active | AID 504834; note: potency is the fitted concentration of half-maximal effect; % is set by controls: 0 for no effect and ±100 for the full control effect
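Compounds incubated with erythrocytes infected by luciferase-expressing P. falciparum (2% hematocrit, 0.05% parasitemia final) for 96 hours, 37 C in 5% CO2. Growth inhibition scored as decreased luciferase luminescence.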
* hit, by the source's call; ? = inconclusive; nt = no result shown; ! = repeats disagree; [ ] = remark or other dose. Rows were chosen to be rich in hits. Some 21% of all compounds tested hit in one or more screens of this group. Unless noted, calls come from the whole dose curve; as a rule, active = well fitted inhibition curve with a large enough effect; inconclusive = small, poorly fitted or top-dose-only effect, or another doubt; inactive = no such curve, though single readings can be large or run the other way.

SMILES	HCV inh	Pf growth 48h	Shiga inhibitor	HCMV antiviral	Cycloheximide cs	Pf growth 96h
O=C(Nc1ccc(S(=O)(=O)N2CCCC2)cc1)c1cc(F)c(F)cc1Cl	?	-11%	-25	nt	16	-1%
Cc1[nH]c2ccccc2c1C(=O)CSc1nnc(C2CC2)o1	?	0%	nt	-3	nt	47%
O=C(Nc1ccccc1)NC1CCS(=O)(=O)C1 (stereo not drawn)	6%	10%	1	21	-3	9.3µM*
Cc1cccc(C)c1-n1nnnc1C(c1ccnc2ccccc12)N1CCOCC1 (stereo not drawn)	nt	nt	nt	-9	nt	nt
Cc1ccc(S(=O)(=O)c2cc3c(=O)n4ccccc4nc3n(C3CCCCC3)c2=N)cc1	13µM*	10%	-19	33	6	?
COc1ccccc1-c1nc2c(c(SCc3cccc(Cl)c3)n1)Cc1c(CO)cnc(C)c1O2	nt	nt	nt	3	nt	nt
CCOc1nc(NCc2ccco2)nc(Nc2ccc(OC)cc2)n1	?	-19%	28	-11	27*	nt
CC1CCN(S(=O)(=O)c2ccc(NC(=O)Cn3nnc(-c4ccccc4)n3)cc2)CC1	-5%	?	-7	-27	-3	26%
Cc1cccc(C)c1NC(=O)C1CCCN(S(=O)(=O)c2c(C)noc2/C=C/N(C)C)C1 (stereo not drawn)	nt	nt	nt	1	nt	nt
COc1ccc(C)cc1NC(=O)CCC(=O)Nc1ccc2nc(N3CCN(C)CC3)cc(C)c2c1	10µM*	?	-3	nt	-2	39%
Cc1cc(C(=O)N/N=C2/CC(C)CC(C)(C)C2)c(C)o1 (stereo not drawn)	3%	-2%	77*	-18	31*	2%
CCCCCC(=O)N(Cc1ccccc1)c1c(N)n(CCOC)c(=O)[nH]c1=O	22%	nt	nt	108	nt	nt
CCOc1ccc(-c2nc(C#N)c(NCC3CCCO3)o2)cc1 (stereo not drawn)	-7%	nt	28	27	13	?
COc1ccc(NC(=O)CNc2ccc(OC)c(S(=O)(=O)N3CCOCC3)c2)cc1	nt	nt	nt	-14	nt	nt
COc1ccccc1N1CCN(S(=O)(=O)c2c(C)sc3ncn(CC(=O)N(C)c4ccc(Cl)cc4)c(=O)c23)CC1	nt	nt	nt	-16	nt	nt
COc1ccccc1N1CCN(C(=O)CCn2cnc3onc(-c4ccc(F)cc4)c3c2=O)CC1	nt	nt	nt	-12	nt	nt
CC(C)c1cc(C(=O)Nc2cccnc2)no1	4%	315%	48*	99	37*	nt
CCn1cc(SCC(=O)N2CCc3ccccc32)c2ccccc21	?	-15%	54*	0	27*	0%
Cc1cc(C(=O)NCCc2ccc(Cl)cc2)c2ccccc2n1	-3%	26%	-17	3	-1	20%
COc1ccc(/C=N/NC(=O)Cn2nnc3ccccc32)cc1OC	-10%	5%	32*	35	22*	54%
COc1ccccc1Nc1c2c(nc3ccc(NC(=O)c4ccc(N(C)C)cc4)cc13)CCCC2	nt	nt	nt	-101*	nt	nt
CCc1ccc(CN(C(=O)Nc2cccc(Cl)c2)c2ccccn2)cc1	nt	nt	nt	24	nt	nt
O=C(O)CC(CC(=O)Nc1ccc(-n2ccc(C(F)(F)F)n2)cc1)c1ccccc1 (stereo not drawn)	8%	?	3	68	-3	49%
O=C(Nc1ccccc1)c1cccc(N2CCCS2(=O)=O)c1	nt	nt	nt	4	nt	nt
COc1ccc(NS(=O)(=O)c2cn(C)nc2C)cc1	18%	13%	-8	7	1	9%
SMILES	HCV inh	Pf growth 48h	Shiga inhibitor	HCMV antiviral	Cycloheximide cs	Pf growth 96h
Clc1ccc(Br)cc1-c1nc(-c2ccncc2)no1	7%	6%	9	100	8	32%
O=C(C1=C(O)C(=O)N(c2ncccn2)C1c1ccc(F)cc1)c1ccco1 (stereo not drawn)	-10%	0%	4	17	-2	7%
CCc1ccc(C(=O)Nc2ccc3nc(C)ccc3c2)cc1	?	21%[0.00184 µM]	48	83	31*	78%
Clc1ccc(C(c2nnnn2C2CCCCC2)N(Cc2cccnc2)Cc2ccco2)cc1 (stereo not drawn)	20%	?	11	-1	0	?
COc1ccc(CNC(=O)C(c2ccc(C)cc2)N(Cc2cccs2)C(=O)c2ccc3c(c2)OCCO3)cc1 (stereo not drawn)	11µM*	?	-10	?	3	20%
Nc1nc2c(ncn2[C@@H]2O[C@H](CNCc3ccc(Oc4cc(-n5cccn5)ncn4)cc3)[C@@H](O)[C@H]2O)c(=O)[nH]1	nt	nt	nt	30	nt	nt
CCn1c(SCc2cccc(F)c2)nnc1-c1ccncc1	13%	-12%	31	?	-7	-21%
CC(C)CCOCC(O)CCC(=O)NNC(=S)Nc1ccccc1 (stereo not drawn)	-1%	5%	-3	-6	6	2%
CCCS(=O)(=O)NC(=O)C1(C)CCCN(C(=O)c2nc3ccccc3s2)C1 (stereo not drawn)	nt	nt	nt	32	nt	nt
CCCCCn1c(SCc2ccncc2)nc2cc(C(=O)NCc3ccco3)ccc2c1=O	14µM*	?	-9	-38	-1	nt
CCC(=O)Nc1ccc(-c2nc3ccccc3c(=O)o2)cc1	7%	140%	79*	3	28*	-36%
C/C(=N\NC(=O)c1ccc(NS(=O)(=O)c2cccs2)cc1)c1ccc(C(C)(C)C)cc1	7.1µM*	3%	-3	15	-1	?
O=C1OC(CN(Cc2ccccc2)Cc2ccccc2)CN1N=Cc1ccc([N+](=O)[O-])o1 (stereo not drawn)	6%	nt	nt	11	nt	nt
O=C(C1CCC1)N1CCc2cc(S(=O)(=O)Nc3ccc4c(c3)OCCO4)ccc21	?	-1%	-10	-82*	-7	26%
CC(=O)Nc1ccc(S(=O)(=O)N2CCC(Oc3ccc(-n4cnnn4)cc3)CC2)cc1	-6%	?	-5	-89*!	-14	68%
COC(=O)C1=C(c2ccccc2OCc2ccccc2)C[C@@H]2CC[C@H]1N2C(=O)NCc1ccc([N+](=O)[O-])cc1	13µM*	12µM*	nt	15	nt	?
COc1cc(Cl)c(C)cc1NC(=O)c1cc(S(=O)(=O)N2CCCC2)ccc1F	nt	nt	nt	18	nt	nt
COc1ccc(N2CCN(C(=O)c3cc4c(s3)CCCCC4)CC2)cc1	-28%	?	nt	-17	nt	?
O=C(NCCc1c[nH]c2ccccc12)Nc1ccccc1	?	4%	14	-19	24*	54%
C/C(CC(=O)Nc1ccc2c(c1)OCCO2)=N\NC(=O)Cc1ccccc1	2%	9%	9	12	2	0%
C/C(CC(=O)Nc1ccc(C)c(Cl)c1)=N\NC(=O)c1cccc(O)c1	9%	3%	56*	23	57*	?
O=C1N(Cc2cccnc2)C[C@@H]2C[C@@H](c3cccc(OC4CCCC4)c3)N3CCC[C@@]123	13µM*	8.3µM*	-17	?	1	42%
N#CC1=C(N)Oc2n[nH]c(-c3ccc(F)cc3)c2C1c1cccnc1 (stereo not drawn)	17%	nt	-14	-19	-2	5.9µM*
CCCOCCc1nnc(N)s1	6%	4%	-11	-11	4	12%
COC1C(=O)CCC2(CO2)C1(O)C1(C)OC1CC=C(C)C (stereo not drawn)	nt	nt	nt	-76*	nt	nt
C/C=C/C1=CC(=O)C[C@H](c2ccc(F)cc2)C1	-3%	41%	nt	-11	nt	?
Cc1ccc(NC(=O)CN(C)C(=O)Cc2ccc(Cl)c(Cl)c2)cc1	-4%	?	43	7	8	?
